# RORgamma inh – qHTS for inhibitors of ROR gamma transcriptional activity; Drosophila S2 Gal4-RORgamma UAS-luciferase reporter, 20 h; hit rate 5.4% among 310,000; Potency, µM (doses to about 53.6 µM), without a hit: top-dose activity change, negative = inhibition, usual class: inhibitors; Nuclear receptor ROR-gamma (Mus musculus), P51450; further: nearly all actives have a fitted effect of over 60% in size
#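 Compounds are pin-transferred onto Drosophila Schneider cells expressing a copper-inducible Gal4–ROR gamma transactivation domain fusion. After 1 hr, copper sulfate is added to 700 uM final; luciferase is read 20 hr later.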
# NPSR antag – qHTS Assay for Antagonists of the Neuropeptide S Receptor: cAMP Signal Transduction; Q6W5P4; CHO-NPSR cells, cAMP TR-FRET, antagonist mode; Potency, µM (series often up to 38.3 µM), for inactives: at the highest dose activity change, negative = inhibition, actives largely listed as inhibitors; hit rate 1% among 220,000; AID 1461, 2008; further: nearly all actives have a fitted effect of over 50% in size
# Target sequence (Q6W5P4 whole entry, looked up): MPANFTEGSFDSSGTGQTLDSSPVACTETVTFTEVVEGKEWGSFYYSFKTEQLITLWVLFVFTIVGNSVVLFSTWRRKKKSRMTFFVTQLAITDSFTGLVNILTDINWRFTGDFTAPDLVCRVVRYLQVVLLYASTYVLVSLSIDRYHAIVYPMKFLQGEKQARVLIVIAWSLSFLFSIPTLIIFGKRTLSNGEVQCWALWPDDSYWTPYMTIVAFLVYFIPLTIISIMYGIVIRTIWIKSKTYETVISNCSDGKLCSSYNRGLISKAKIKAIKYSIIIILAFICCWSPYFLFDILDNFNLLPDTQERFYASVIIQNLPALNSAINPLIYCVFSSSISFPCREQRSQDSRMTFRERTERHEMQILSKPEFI
# B2AR arrestin – qHTS assay of beta-arrestin-biased ligands of beta2-adrenergic receptor | Beta-2 adrenergic receptor (Homo sapiens), P07550 | beta-arrestin recruitment to beta2AR, cell-based reporter | Potency, µM (top dose mostly 46.1 µM), for the others: at the top dose activation, hits mostly activators | hit rate 0.02% among 330,000 | AID 492947, 2010;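 further: 0% = DMSO controls and full agonism = EC100 isoproterenol or metaproterenol; nearly all actives have a fitted effect of over 65% in size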
# Gal4-VP16 FLuc – VP16 counterscreen qHTS for inhibitors of ROR gamma transcriptional activity. AID 2546, 2010. Drosophila S2 Gal4-VP16 UAS-luciferase, luminescence, 20 h. hit rate 3.5% among 310,000. Potency, µM (series often up to 53.6 µM), for the others: at the top dose activity, negative = inhibition, usual class: inhibitors;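 further: Gal4-VP16 expression switched on by copper sulfate through the metallothionein promoter; nearly all actives have a fitted effect of over 50% in size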
# * = called active by the depositor; ? = inconclusive; . = no result shown; [ ] = dose if it differs, or a comment. Shown are actives, neighbours in structure and some others; about 5.7% of the full set was active somewhere. The call rests on the fitted dose curve; in most records, active means well fitted curve in the direction sought with a large enough effect; inconclusive means small, poorly fitted or top-dose-only effect, or another doubt; inactive means no such curve, though single readings can be large; an effect the other way counts as inactive or inconclusive. Unless noted, on the % scale 0 is the no-effect control and ±100 the full control effect; potency means the concentration at half of the fitted maximal effect.
SMILES,RORgamma inh,NPSR antag,B2AR arrestin,Gal4-VP16 FLuc
Cc1ccc(NC(=S)N2CCC(c3nc4ccccc4s3)CC2)cc1C,4.47µM*,-24.6%[46.1 µM],0.1%,11.2µM*
Cc1nc2c(C#N)c(C)[nH]n2c(=O)c1Cc1ccccc1,-42.4%,-16.9%[46.1 µM],-0.5%,2.0%
CCCC[P+](CCCC)(CCCC)Cc1ccc(NC(=O)[C@@H](Cc2ccc3ccccc3c2)NC(=NC2CCCCC2)NC2CCCCC2)cc1,?,.,.,-8.3%
Cn1c(=O)c2c(nc(CN3CCN(Cc4ccccc4)CC3)n2CCN2CCOCC2)n(C)c1=O,1.58µM*,-3.5%[46.1 µM],-0.4%,2.0%
S=C(NCC1CCCO1)c1ccc(Br)cc1 (centres undefined),?,.,-0.9%,-11.2%
N#C/C(=C/c1ccc(N2CCOCC2)o1)c1ccc(Cl)cc1,?,?,10.7%,10µM*
Clc1cccc(Cl)c1Cn1cnc(=NCc2ccco2)c2[nH]cnc21,17.8µM*,-6.6%[46.1 µM],0.6%,?
CC(=O)N1CCC2(CCCN(Cc3cc(C(F)(F)F)cc(C(F)(F)F)c3)C2)CC1,-2.2%,.,.,14.5%
CCCCOc1ccc(NC(=S)Nc2cc(C)nc(SCCCC)n2)cc1,1.41µM*,-17.2%[46.1 µM],0.1%,1µM*
Cc1ccc(C)c(Nc2c([N+](=O)[O-])c(=O)oc3ccccc23)c1,-7.1%,2.2%,-0.6%,-5.2%
O=C(N/N=C\C=C\c1ccc([N+](=O)[O-])o1)c1cccs1,7.94µM*,.,5.9%,11.2µM*
Cc1ccc(Cn2cc(SCC(=O)Nc3nccs3)c3ccccc32)cc1,-42.7%,10µM*,-0.2%,-15.4%
Cc1cccc(Cc2c(C)[nH]c(=O)c(C#N)c2C)c1,-30.6%,6.7%,0.2%,11.3%
CCCCC(CC)COCC1CO1 (centres undefined),-1.0%,.,.,-15.9%
COc1ccc(/C=C2/C(=O)N(Cc3ccccc3)N=C2C)cc1,?,17.7%,2.4%,?
CCOc1cc(/C=N/Nc2nc(N3CCCC3)nc(N3CCCC3)n2)ccc1O,5.62µM*,12.6µM*,-0.7%,5.01µM*
Cc1ccc(S(=O)(=O)N(C)C)cc1NC(=O)Nc1ccccc1,1.2%,-7.7%,-0.5%,12.3%
OCC1CCCN(C(=S)Nc2ccc(Nc3ccccc3)cc2)C1 (centres undefined),7.08µM*,-1.8%,-0.2%,7.94µM*
O=C(NC1CCCN(Cc2ccc(Cl)cc2)C1)c1ccoc1 (centres undefined),5.3%,.,-0.2%,-3.8%
O=C(Nc1ccc2c(c1)OCO2)c1cc(-c2cccc(O)c2)on1,7.08µM*,.,-1.3%,14.1µM*
CCOC(=O)C1(Cc2ccc(Cl)cc2)CCN(C(=O)c2cc(C)nc(C)n2)CC1,2.6%,5.5%,-0.5%,-3.3%
CCN(CC(=O)Nc1sc2c(c1C#N)CCC(C)C2)Cc1nc2ccccc2c(=O)[nH]1 (centres undefined),2.51µM*,-8.3%,-0.4%,?
C[C@H]1C[C@@H]2[C@H]3CCC4=CC(=O)C=C[C@@]4(C)[C@@]3(Cl)[C@@H](O)C[C@]2(C)[C@]1(OC(=O)c1ccco1)C(=O)CCl,?,.,.,-22.2%[17 µM]
C=CCN(C(=O)CSc1nc2c(sc3ccccc32)c(=O)n1CCN(CC)CC)c1ccccc1,?,?,-0.3%,?
CC1CCCN(CCCOc2ccccc2-c2ccccc2)C1 (centres undefined),6.9%,-12.9%,-0.2%,-7.4%
SMILES,RORgamma inh,NPSR antag,B2AR arrestin,Gal4-VP16 FLuc
O=c1c2c(-c3cccs3)csc2ncn1-c1ccc(Br)cc1,9.2%,-19.6%[46.1 µM],-0.6%,-13.3%
CN(Cc1ccc(Cl)cc1)C(=O)CCl,?,-0.2%,-0.1%,?
CNC(=O)c1[nH]cnc1C(=O)Nc1cccc(Cl)c1,.,.,0.1%,.
S=c1[nH]nc(-c2ccccn2)n1/N=C/c1cccc(Cl)c1,11.2µM*,-35.5%,-0.1%,?
CCN=c1scc(C)n1/N=C/c1cc(Br)c(O)c(Br)c1,-22.0%,-24.2%,-0.2%,4.2%
Clc1ccccc1Cn1c(/C=C/c2ccco2)nc2ccccc21,11.2µM*,?,11.2%,?
O=C1CCCCCN1Cc1nnc(SCc2nc3ccccc3s2)n1-c1ccccn1,2.51µM*,-19.6%[46.1 µM],-0.1%,7.08µM*
CCOc1cc(/C=N/Nc2cc(C)nc(-n3nc(C)cc3C)n2)ccc1O,?,16.9%[7.67 µM],1.4%,17.8µM*
Cc1ccc(C)c(O)c1,4.1%,.,.,-3.8%
CCOc1ccc2nc(NC(=O)c3ccco3)sc2c1,?,.,-0.4%,?
CS(=O)(=O)N1CCc2cc(C(=O)Nc3ccc(COCC(F)(F)F)cc3)ccc21,?,.,0.3%,-2.8%
Oc1c(Br)cc(Br)cc1C=NCc1ccc(F)cc1,10µM*,-51.5%,-0.1%,?

# Screening data as filed in PubChem.
